Test results: PubChem BioAssay (NCATS)
Results filed as inconclusive are left out. Where a call stands in place of a potency, no number is given. Calls of active or inactive are those of the source. Unless noted, calls come from the whole dose curve; as a rule, active = well fitted curve in the direction sought with a large enough effect; inconclusive = small, poorly fitted or top-dose-only effect, or another doubt; inactive = no such curve, though single readings can be large; an effect the other way counts as inactive or inconclusive.

Key:
[1] = biological target: Cytochrome P450 3A4 (Homo sapiens) (UniProt P08684); experiment: qHTS Assay for Inhibitors and Substrates of Cytochrome P450 3A4 (AID 884); settings: recombinant CYP3A4, Luciferin-PPXE luminescence; series mostly up to 57.1 µM; note: nearly all actives have a fitted effect of over 50% in size; note: potency is the fitted concentration of half-maximal effect
Outline: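 Luminescent readout of luciferin produced by CYP3A4 (20 nM) dealkylation of Luciferin-PPXE, 25 uM (its KM). NADPH-driven reaction ran 60 min at RT after 10 min compound preincubation; data scaled to 57 uM ketoconazole as 100% inhibition.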

[2] = Confirmation and Secondary Assay for Modulators of Hemoglobin Beta Chain Splicing at IVS2 654 locus (AID 910); settings: HeLa EGFP-654 splicing reporter, GFP fluorescence, 48 h; series mostly up to 46.1 µM;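 note: HeLa cells stably carrying EGFP split by mutant beta-globin IVS2-654 intron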
Outline: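 HeLa cells stably expressing EGFP interrupted by β-globin IVS2-654 intron, seeded overnight in Opti-MEM/2% FCS, then treated 2 days at 37 °C. Restored splicing read as total peak GFP intensity per well by laser scanning cytometry (488 nm excitation, 500–520 nm emission); 500 nM antisense PNA as control.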

[3] = qHTS Assay for Lipid Storage Modulators (AID 1519; calls by dose curve); settings: Drosophila S3 cells, BODIPY lipid droplet/cell ratio, laser cytometry, cells loaded with oleic acid; for activity change, negative = inhibition: at 57.5 µM (top of the series)
Outline: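 Cells seeded at 5,000 per well were treated with compounds over a concentration series and loaded with oleic acid (400 uM, as added). Lipid droplet fluorescence (488 nm excitation, 500-530 nm channel) was read by laser-scanning cytometry and normalized to 20 uM Triacsin C.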

[4] = biological target: Ubiquitin carboxyl-terminal hydrolase 1 (Homo sapiens) (UniProt O94782); experiment: Inhibitors of USP1/UAF1: Pilot qHTS (AID 504865); settings: purified USP1/UAF1, Ub-rhodamine cleavage fluorescence; series mostly up to 114 µM;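 note: rhodamine fluorescence freed from ubiquitin-rhodamine substrate followed over time; top concentration of the series differs between compounds; nearly all actives have a fitted effect of over 35% in size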
Outline: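 1nM USP1/UAF1 + cpd, 15 min RT; start w/ Ub-Rho 150nM final; kinetic FL 480/540 nm, 6 reads q60 s. Buffer 50mM HEPES pH 7.8, 0.5mM EDTA, 1mM TCEP, 0.01% Tween-20, 0.1 mg/ml BSA.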

[5] = biological target: Cytochrome P450 3A4 (Homo sapiens) (UniProt P08684); experiment: qHTS Assay for Activators of Cytochrome P450 3A4 (AID 885); settings: recombinant CYP3A4, Luciferin-PPXE luminescence, 60 min; series mostly up to 57.1 µM; note: nearly all actives have a fitted effect of over 65% in size; note: potency is the fitted concentration of half-maximal effect
Outline: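 Human CYP3A4 dealkylates Luciferin-PPXE to luciferin, which luciferase detection converts to light. Substrate was at its KM (25uM), buffer 200mM KPO4, reaction 60 min at RT.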

[6] = Confirmation and Secondary Assay for Modulators of Hemoglobin Beta Chain Splicing at IVS2 705 locus (AID 930); settings: HeLa EGFP-705 splicing reporter, GFP fluorescence, 48 h; series mostly up to 46.1 µM;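 note: HeLa cells stably expressing the EGFP-705 splicing reporter; GFP fluorescence per well restored by corrected splicing of the IVS2-705 intron in EGFP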
Outline: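 HeLa cells stably carrying EGFP interrupted by mutant beta-globin intron 2 (IVS2-705) treated 2 days at 37C with compound; 500 nM antisense PNA as control. Correct splicing read as total peak GFP intensity per well by laser-scanning cytometry.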

[7] = measured here: cell count channel max response
[8] = measured here: lipid channel max response

Cytochrome P450 3A4 (Homo sapiens), sequence (P08684 whole entry, looked up): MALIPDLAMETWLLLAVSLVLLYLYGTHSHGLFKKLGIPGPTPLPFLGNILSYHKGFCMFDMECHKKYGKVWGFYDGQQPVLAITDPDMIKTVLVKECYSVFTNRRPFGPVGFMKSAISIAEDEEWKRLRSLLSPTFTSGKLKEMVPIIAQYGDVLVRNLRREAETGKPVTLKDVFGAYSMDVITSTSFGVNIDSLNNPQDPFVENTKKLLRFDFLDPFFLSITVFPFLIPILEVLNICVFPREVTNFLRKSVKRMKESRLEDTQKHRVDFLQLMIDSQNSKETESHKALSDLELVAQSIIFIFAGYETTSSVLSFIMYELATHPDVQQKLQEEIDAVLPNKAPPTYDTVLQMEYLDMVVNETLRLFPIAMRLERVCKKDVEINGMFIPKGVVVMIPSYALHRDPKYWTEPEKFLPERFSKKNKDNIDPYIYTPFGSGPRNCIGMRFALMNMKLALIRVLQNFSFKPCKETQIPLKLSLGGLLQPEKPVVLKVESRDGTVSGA
Ubiquitin carboxyl-terminal hydrolase 1 (Homo sapiens), sequence (O94782 whole entry, looked up): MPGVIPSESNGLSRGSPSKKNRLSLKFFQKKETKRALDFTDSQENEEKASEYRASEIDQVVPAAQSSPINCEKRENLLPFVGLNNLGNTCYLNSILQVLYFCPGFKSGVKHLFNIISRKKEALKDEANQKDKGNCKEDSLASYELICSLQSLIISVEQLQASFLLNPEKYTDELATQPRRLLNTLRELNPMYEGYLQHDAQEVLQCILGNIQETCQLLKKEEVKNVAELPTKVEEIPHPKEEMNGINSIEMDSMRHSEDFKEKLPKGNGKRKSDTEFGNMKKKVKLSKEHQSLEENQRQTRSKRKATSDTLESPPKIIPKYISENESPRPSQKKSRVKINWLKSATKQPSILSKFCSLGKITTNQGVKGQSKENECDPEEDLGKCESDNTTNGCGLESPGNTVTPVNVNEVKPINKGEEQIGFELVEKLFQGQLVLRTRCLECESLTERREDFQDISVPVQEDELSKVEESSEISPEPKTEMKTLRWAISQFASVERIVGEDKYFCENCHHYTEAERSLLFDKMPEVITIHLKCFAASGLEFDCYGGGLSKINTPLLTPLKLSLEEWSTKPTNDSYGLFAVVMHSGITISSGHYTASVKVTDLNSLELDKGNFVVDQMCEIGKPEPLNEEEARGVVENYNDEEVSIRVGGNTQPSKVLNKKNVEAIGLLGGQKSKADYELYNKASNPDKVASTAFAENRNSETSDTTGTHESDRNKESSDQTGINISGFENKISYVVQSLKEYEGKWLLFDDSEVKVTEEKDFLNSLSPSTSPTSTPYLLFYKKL

Compound | Potency [1] | Potency [2] | activity change, negative = inhibition [3] | max response [3, 7] | max response [3, 8] | Potency [4] | Potency [5] | Potency [6]
NC(=O)NCC(N)C(=O)O (stereo not drawn) | inactive | inactive | 2.49% (inactive) | 3.72% | 6.05% | inactive | – | –
COC(=O)CC1C(C)(C)C(OC(C)=O)[C@@]2(O)C=C3C4CC(=O)OC(c5ccoc5)[C@]4(C)CCC3[C@@]1(C)C2=O (stereo partly drawn) | 7.94 µM (active) | inactive | 10.4% (inactive) | 10.1% | 21.8% | inactive | inactive | inactive
CN(C)C1C(=O)C(C(N)=O)=C(O)[C@@]2(O)C(=O)C3=C(O)c4c(O)ccc(Cl)c4C(O)[C@H]3C[C@@H]12 (stereo partly drawn) | inactive | inactive | 5.54% (inactive) | 25.6% | 35.5% | inactive | – | –
COC1C[C@@H](O[C@@H]2C(C)C(=O)OC(C)C(C)C(O)C(C)C(=O)[C@@]3(CO3)CC(C)C(OC3OC(C)CC(N(C)C)C3O)C2C)OC(C)[C@@H]1O (stereo partly drawn) | 6.31 µM (active) | inactive | 4.89% (inactive) | 4.4% | 11% | inactive | inactive | inactive
C/C=C(/C)C(=O)OC1Cc2c(ccc3ccc(=O)oc23)OC1(C)C (stereo not drawn) | inactive | inactive | 2.21% (inactive) | 9.88% | 14.5% | inactive | 15.8 µM (active) | inactive
COc1cc2c(cc1OC)Cc1cc(OC)c(OC)cc1Cc1cc(OC)c(OC)cc1C2 | 12.6 µM (active) | inactive | -1.62% (inactive) | 2.54% | 2.42% | inactive | inactive | inactive
COc1ccc2c(c1)OCC(Cc1ccc(OC)c(O)c1)C2=O (stereo not drawn) | 25.1 µM (active) | inactive | 6.62% (inactive) | 3.51% | 13% | inactive | inactive | inactive
COc1cccc2c1CCC1CC(=O)CC[C@@]21C (stereo partly drawn) | 15.8 µM (active) | inactive | 4.57% (inactive) | -12.9% | -5.49% | inactive | – | –
COC(=O)CC1C(C)(C)C(O)C2CC3=C4C=C(OC)OC(c5ccoc5)[C@]4(C)CCC3[C@@]1(C)C2=O (stereo partly drawn) | 10 µM (active) | inactive | -1.2% (inactive) | 2.63% | 3.16% | inactive | inactive | inactive
O=c1cc(-c2ccc(O)cc2)oc2ccc(O)cc12 | 3.16 µM (active) | inactive | 6.92% (inactive) | 7.61% | 15.4% | inactive | inactive | inactive
Cc1ccc2c(c1)CC[C@H]1CC(=O)CC[C@@]21C | 15.8 µM (active) | inactive | 2.54% (inactive) | -2.47% | 1.9% | inactive | inactive | inactive
Nc1nc2c(c(=O)[nH]1)N(C=O)C(CNc1ccc(C(=O)NC(CCC(=O)O)C(=O)O)cc1)CN2 (stereo not drawn) | inactive | inactive | 6.17% (inactive) | 17.6% | 27.2% | inactive | – | –
C=C[C@](C)(O)CCC1C(=C)CCC2[C@@](C)(CO)CCC[C@@]12C (stereo partly drawn) | 2.51 µM (active) | inactive | 2.53% (inactive) | -1.43% | 3.55% | inactive | inactive | inactive
OC/C=C/c1ccc(O)c(O)c1 | 15.8 µM (active) | inactive | 8.76% (inactive) | 13.5% | 23.8% | inactive | inactive | inactive
C/C=C(\C)C(=O)OC1[C@@H]2C=C3C4CC(=O)OC(c5ccoc5)[C@]4(C)CCC3[C@@](C)(C2=O)C(C(O)C(=O)OC)C1(C)C (stereo partly drawn) | 12.6 µM (active) | inactive | -1.19% (inactive) | 8.66% | 12.5% | inactive | inactive | inactive
CC(=O)OC1CC2C(C)(C)C(O)CC(O)[C@@]2(C)C2CC[C@@]3(C)C(=CC(=O)OC3c3ccoc3)[C@]12C (stereo partly drawn) | 3.98 µM (active) | inactive | 0.404% (inactive) | -0.781% | 3.91% | inactive | inactive | inactive
C=C1C(C2(C)C=CC(=O)C(C)(C)C2CC(=O)OC)CC[C@@]2(C)C(c3ccoc3)OC(=O)C3OC132 (stereo partly drawn) | 2.51 µM (active) | inactive | 4.06% (inactive) | 5.07% | 10.2% | inactive | inactive | inactive
CC(=O)OC1CC(O)C(C)(C)C2CC(OC(C)=O)[C@]3(C)C(CC[C@@]4(C)C(c5ccoc5)OC(=O)C5OC534)[C@]12C (stereo partly drawn) | 2.51 µM (active) | inactive | 4.32% (inactive) | 12.6% | 20.3% | inactive | inactive | inactive
C#CCCCCCCCCCCCC(=O)CC(O)COC(C)=O (stereo not drawn) | inactive | inactive | 3.5% (inactive) | 13.4% | 17.1% | inactive | – | inactive
COc1ccc2c(c1)O[C@@H]1c3ccc(OC)cc3OCC21 (stereo partly drawn) | inactive | inactive | 3.42% (inactive) | 4.03% | 9.6% | inactive | – | inactive
CC(C)C(N)C(=O)NC(Cc1c[nH]c2ccccc12)C(=O)O (stereo not drawn) | inactive | inactive | 7.82% (inactive) | 15.4% | 28.4% | inactive | – | inactive
Nc1nc2nc(Cl)[nH]c2c(=O)[nH]1 | inactive | inactive | 6.34% (inactive) | 6.47% | 14.5% | inactive | – | inactive
CC(=O)OCC(=O)[C@@]1(O)CCC2C3CCC4=CC(=O)CC[C@@]4(C)[C@]3(F)C(O)C[C@]21C (stereo partly drawn) | inactive | inactive | 4.35% (inactive) | 21.1% | 29.1% | inactive | – | inactive
COc1ccc(-c2coc3c(OC)c(OC)cc(OC)c3c2=O)cc1 | inactive | inactive | 12.7% (inactive) | 16.4% | 29.7% | inactive | – | inactive
